# Experiments:
# Details in all cases: concentration: 1 μM, replicates: in singlicate; n = 1
# MAP4K4 = tested on: MAP4K4
# MAP4K5 = tested on: MAP4K5
# MAPKAPK2 = tested on: MAPKAPK2
# MAPKAPK5 = tested on: MAPKAPK5
# MARK1 = tested on: MARK1
# MARK2 = tested on: MARK2
# MARK3 = tested on: MARK3
# MARK4 = tested on: MARK4
# MAST1 = tested on: MAST1
# MEK1 = tested on: T1, MEK1
# T1 construct: gene MAP2K1
# MEK2 = tested on: T2, MEK2
# T2 construct: gene MAP2K2
# MEK3 = tested on: T3, MEK3
# T3 construct: gene MAP2K3
# MEK4 = tested on: T4, MEK4
# T4 construct: gene MAP2K4
# MEK5 = tested on: T5, MEK5
# T5 construct: gene MAP2K5
# MEK6 = tested on: T6, MEK6
# T6 construct: gene MAP2K6
# MELK = tested on: MELK
# MERTK = tested on: MERTK
# MET = tested on: MET
# MINK = tested on: T7, MINK
# T7 construct: gene MINK1
# MKK7 = tested on: MKK7
# 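Note: KINOMEscan kinase panel screen.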
SMILES,%Inh (MAP4K4) [%],%Inh (MAP4K5) [%],%Inh (MAPKAPK2) [%],%Inh (MAPKAPK5) [%],%Inh (MARK1) [%],%Inh (MARK2) [%],%Inh (MARK3) [%],%Inh (MARK4) [%],%Inh (MAST1) [%],%Inh (MEK1) [%],%Inh (MEK2) [%],%Inh (MEK3) [%],%Inh (MEK4) [%],%Inh (MEK5) [%],%Inh (MEK6) [%],%Inh (MELK) [%],%Inh (MERTK) [%],%Inh (MET) [%],%Inh (MINK) [%],%Inh (MKK7) [%]
O=C(Nc1ccc2c(c1)OCO2)NC1CCN(c2ccnc(Nc3ccc(F)cc3)n2)C1 (stereo not shown) [GSK1379724],8,0,5,0,0,0,0,0,0,0,0,0,28,17,0,0,0,0,0,0
COc1ccc(Nc2nccc(-c3cccc(NC(=O)c4cc5cc(F)ccc5[nH]4)c3)n2)cc1 [GSK1229782],22,7,0,0,9,19,0,21,20,0,0,22,28,96.1,3,10,47,0,55,21
COC(=O)c1c(-c2ccccc2)c2cc(OC)ccc2c(=O)n1Cc1ccccc1,0,0,10,0,19,21,0,22,20,0,0,0,18,10,21,0,3,0,0,7
COc1ccc(CNC(=O)NC2CCN(c3ccnc(Nc4cc(OC)c(OC)c(OC)c4)n3)C2)cc1 (stereo not shown) [GSK1379748],0,0,0,0,0,0,0,0,13,0,0,0,6,98.4,0,0,36,9,0,0
COc1ccccc1-c1ccc2c(NC(=O)C3CC3)n[nH]c2n1 [SB-711239],25,26,27,2,0,0,0,0,26,0,0,16,21,0,0,15,2,0,6,7
Cl.O=C(Nc1cccc(-c2nn3ncccc3c2-c2ccnc(Nc3cccnc3)n2)c1)c1c(F)cccc1F [GSK312879],2,5,21,0,0,0,0,0,6,0,9,10,40,88,0,3,12,0,0,20
Cc1cccc(-c2nc(C)cc(Nc3ccncc3)n2)n1 [GSK257997],2,0,20,0,0,0,4,0,0,0,0,0,32,8,0,0,18,0,6,0
COc1cc2nccc(Nc3ccc(NC(=O)c4ccc(C)cc4)c(O)c3)c2cc1OC.Cl [GW440132],0,3,8,0,0,0,0,14,0,8,0,0,19,99.9,0,0,5,0,0,0
Cc1nnc(-c2ccc3occ(-c4ccc(S(C)=O)cc4)c3c2)[nH]1 (stereo not shown),0,0,0,20,21,22,0,19,7,8,1,19,37,42,0,0,13,5,17,18
Cc1cccc(-c2nc(Nc3ccncc3)c3ccccc3n2)n1 [GW855857],0,0,0,0,0,0,32,25,50,0,25,0,0,14,0,11,9,25,33,0
Cc1cccc(-c2nc(Nc3ccc4[nH]ncc4c3)c3ccccc3n2)n1 [GW857175],0,0,0,28,16,0,0,0,1,25,24,19,51,40,0,25,11,2,19,12
